Measurements taken from PubChem BioAssay (Tox21).
Records with an inconclusive call do not appear. A call without a number means that no potency is given here. The source made the active and inactive calls. The call rests on the fitted dose curve; in most records, active means well fitted cell-killing curve with a large enough effect in the repeat runs; inconclusive means weak or mixed curves, or effect the other way; inactive means no such curve, though single readings can be large or run the other way.

experiment: qHTS assay to identify small molecule agonists of the farnesoid-X-receptor (FXR) signaling pathway - cell viability counter screen (AID 743218); conditions: FXR-bla HEK293T viability, CellTiter-Glo luminescence, 16 h; series mostly up to 62.6 µM; further: nearly all actives have a fitted effect of over 45% in size
Description: U.S. Tox21 Program National Center for Advancing Translational Sciences [NCATS] NIH Chemical Genomics Center [NCGC] U.S. Environmental Protection Agency [EPA] National Institutes of Environmental Health Sciences [NIEHS] National Toxicology Program [NTP] U.S. Food and Drug Administration [FDA] Tox21 Assay Overview: The farnesoid-X-receptor (FXR), a nuclear hormone receptor, is highly expressed in liver, intestine, kidney and adrenal cortex. Natural ligands of FXR are the bile acids (Cholic acid, Chenodeoxy cholic acid etc). FXR is an important regulator of diverse metabolic pathways, including the bile acid homeostasis, lipid and glucose metabolisms. FXR regulates the expression of target genes by binding either as a monomer or as a heterodimer with the retinoid X receptor (RXR). Numerous studies have reported that FXR exerts protective function during cholestasis, diabetes, liver regeneration, and cancer. To identify compounds that activate FXR signaling, GeneBLAzer FXR-UAS-bla HEK 293T cell line (Invitrogen, Carlsbad, CA) containing a beta-lactamase reporter gene under the control of a UAS response element was used to screen the Tox21 10K compound library. The cytotoxicity of the Tox21 compound library against the FXR-bla cell line was tested in parallel by measuring the cell viability using CellTiter-Glo assay in the same wells.
Tox21 Assay Protocol Summary: FXR-bla cells were dispensed at 5000 cells/5uL/well in 1536-well black wall/clear bottom plates using a Multidrop Combi (Thermo Fisher Scientific, Waltham, MA) dispenser. After the assay plates were incubated at 37 C and 5% CO2 for 5 h, 23 nL of compounds dissolved in DMSO, positive controls or DMSO only was transferred to the assay plate by a Pintool station (Kalypsys, San Diego, CA). The assay plates were incubated at 37C for 16 h. After 1 uL of LiveBLAzerTM B/G FRET substrate was added using a Bioraptr Flying Reagent Dispenser (FRD) workstation (Beckman Coulter, Indianapolis, IN), the plates were incubated at room temperature for 2 h, and fluorescence intensity was measured by an Envision plate reader (PerkinElmer, Shelton, CT). For cell viability readout that measures cytotoxicity, 4uL/well of CellTiter-Glo reagent was added into the assay plates using a Bioraptr FRD. After 30 min incubation at room temperature, the luminescence intensity in the plates was measured using a ViewLux plate reader (PerkinElmer).
Potency means the concentration at half of the fitted maximal effect.

| Structure (SMILES) | Potency | viability change, negative = cytotoxic |
| --- | --- | --- |
| CN(C)Cc1ccccc1O | inactive | – |
| CCCNCCC | inactive | – |
| O=[N+]([O-])c1ccc(O)cc1C(F)(F)F | inactive | – |
| CCCCOC(=O)CO | inactive | – |
| OCCN1CCN(CCCN2c3ccccc3Sc3ccc(C(F)(F)F)cc32)CC1 | 29.8 µM (active) | – |
| C=Cc1ccccc1C=C | inactive | – |
| O=c1[nH]c2ccccc2n1CCCN1CCN(C(c2ccccc2)c2ccccc2)CC1 | 26.6 µM (active) | – |
| Nc1ccc(Oc2ccc(Cl)cc2)cc1 | inactive | – |
| CCCCCCOC(=O)C(C)CC (stereo not given) | inactive | – |
| CC(C)=CCC1=C(O)c2ccccc2C(=O)C1=O | inactive | – |
| CCCCCC(C)OC(=O)COc1ccc(Cl)c2cccnc12 (stereo not given) | inactive | – |
| NC(=S)NC(N)=S | inactive | – |
| NC[C@H]1O[C@H](O[C@H]2[C@H](O[C@@H]3O[C@H](CO)[C@@H](O)[C@H]3O)C(O)[C@H](N)C[C@@H]2N)[C@H](N)[C@@H](O)[C@@H]1O (stereo not given in full) | – | 5.37% [at 13.2 µM] (inactive) |
| O=c1c(O)c(-c2ccc(O)cc2O)oc2cc(O)cc(O)c12 | inactive | – |
| CCCCCCCCCCCCCC[N+](C)(C)Cc1ccccc1 | 23.7 µM (active) | – |
| Fc1ccc(C(c2ccc(F)cc2)N2CCNCC2)cc1 | 11.9 µM (active) | – |
| Clc1sc(Cl)c(Cl)c1Cl | inactive | – |
| O=C(O)CCN(C1(C(=O)NO)CCCC1)S(=O)(=O)c1ccc(Oc2ccc(F)cc2)cc1 | inactive | – |
| CCCCCCCC/C=C\CCCCCCCCN | inactive | – |
| O=C(c1ccc(O)c(O)c1)c1ccc(O)cc1O | inactive | – |

| Structure (SMILES) | Potency | viability change, negative = cytotoxic |
| --- | --- | --- |
| CCN1C(=O)c2ccccc2C1Nc1ccc(OCCN2CCCCC2)cc1 (stereo not given) | inactive | – |
| O[C@@H]([C@H](O)[C@H](O)CBr)[C@H](O)CBr | inactive | – |
| OC[C@H]1O[C@H](O[C@H]2O[C@H](CO)[C@@H](O)[C@H](O)[C@H]2O)[C@H](O)[C@@H](O)[C@@H]1O | inactive | – |
| O=C(Nc1ccc2c(O)c(N=Nc3ccc(N=Nc4ccc(S(=O)(=O)O)cc4)cc3)c(S(=O)(=O)O)cc2c1)c1ccccc1 | inactive | – |
| C#CC1(O)CC[C@H]2[C@@H]3CCC4=CCCC[C@@H]4[C@H]3CC[C@@]21C (stereo not given in full) | 23.7 µM (active) | – |
| Oc1cc(Cl)cc(Cl)c1Cl | inactive | – |
| O=[N+]([O-])c1ccc(F)c(Cl)c1 | inactive | – |
| CCCC(=O)OCCc1ccccc1 | inactive | – |
| CCN(CCN)c1cccc(C)c1 | inactive | – |
| CC1=CCC(=C(C)C)CC1 | inactive | – |
| Cc1cc(-c2ccc(N=Nc3cc(S(=O)(=O)O)c4ccccc4c3N)c(C)c2)ccc1N=Nc1cc(S(=O)(=O)O)c2ccccc2c1N | inactive | – |
| O=C(O)Cc1ccccc1Nc1c(Cl)cccc1Cl | inactive | – |
| Cc1c(F)c(N2CCNC(C)C2)cc2c1c(=O)c(C(=O)O)cn2C1CC1 (stereo not given) | inactive | – |
| FC(F)(F)c1cccc(Cl)c1 | inactive | – |
| Oc1c(I)cc(Cl)c2cccnc12 | inactive | – |
| CC(C)(C)c1ccc(C(O)CCCN2CCC(C(O)(c3ccccc3)c3ccccc3)CC2)cc1 (stereo not given) | 10.6 µM (active) | – |
| C#C[C@]1(OC(C)=O)CC[C@H]2[C@@H]3CCC4=C[C@@H](OC(C)=O)CC[C@@H]4[C@H]3CC[C@@]21C | inactive | – |
| CCC(COC(=O)CCS)(COC(=O)CCS)COC(=O)CCS | inactive | – |
| Nc1nc(N)nc(-c2cc(Cl)ccc2Cl)n1 | inactive | – |
| COc1ccc(-c2coc3cc(O)ccc3c2=O)cc1 | inactive | – |
